Test results reported in article PMC11984502, “A stress-responsive p38 signaling axis in choanoflagellates” (RSC Chemical Biology, 2025).
Whole data set: some 1,200 compounds, median “% viability” near 1, cut for the lowest 2% near 0.27. The list comes from a sample in which the lowest values are over-represented; it also holds similar structures and randomly drawn compounds. The numbers are fractions of the control, whatever unit the source prints.

system: S. rosetta (SrEpac culture); details: flow cytometry, 24 h, high-nutrient medium; 10 µM

SMILES	% viability
CCCc1cc(-c2cncc(OCC(N)Cc3c[nH]c4ccccc34)c2)cc2c(C)n[nH]c12 (stereo not shown) [KMS_217]	0
